Measurements published in the supplement of paper PMC12340641.
Where a name gives a salt, the structure may show the parent alone.

What follows are compounds tested against IKZF1 (dCK*-IKZF1 fusion in HEK293FT) (UniProt Q13422) (assay: inhibition of IKZF1 HTRF signal (DMSO = 0%, pomalidomide 10 uM = 100%); higher = lower IKZF1 protein level). Details: compound concentration: 5 uM, overnight (~20 h).
Procedure, shortened: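 Compound was tested at 5 μM in single wells on HEK293FT cells (2000/well, 384-well) stably carrying an IKZF1 fusion, overnight at 37 °C. Total IKZF1 was measured in lysates with a commercial HTRF antibody kit as the background-subtracted 665/620 nm time-resolved FRET ratio. The reported figure is percent inhibition of IKZF1 signal, scaled per plate between vehicle and a reference degrader. The vehicle anchor was 0% and the degrader anchor 100%.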

Chain of IKZF1 (dCK*-IKZF1 fusion in HEK293FT) (Q13422 whole entry, looked up, the tested form may be a part): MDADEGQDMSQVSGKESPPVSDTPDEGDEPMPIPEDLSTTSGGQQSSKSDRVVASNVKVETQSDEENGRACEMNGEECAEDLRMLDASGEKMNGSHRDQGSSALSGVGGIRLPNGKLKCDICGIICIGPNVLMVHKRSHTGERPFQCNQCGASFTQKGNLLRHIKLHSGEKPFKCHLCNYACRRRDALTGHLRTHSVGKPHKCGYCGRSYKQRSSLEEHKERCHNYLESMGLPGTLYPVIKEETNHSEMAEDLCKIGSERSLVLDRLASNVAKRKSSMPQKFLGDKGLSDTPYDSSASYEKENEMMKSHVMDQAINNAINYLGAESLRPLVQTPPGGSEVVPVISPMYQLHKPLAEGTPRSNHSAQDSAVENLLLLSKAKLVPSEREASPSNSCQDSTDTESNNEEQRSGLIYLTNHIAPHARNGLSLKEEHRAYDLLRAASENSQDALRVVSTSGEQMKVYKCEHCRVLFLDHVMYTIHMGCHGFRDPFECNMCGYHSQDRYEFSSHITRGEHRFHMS

SMILES	inhibition of IKZF1 HTRF signal [%]
Clc1ccc(C(Cn2ccnc2)OCc2c(Cl)cccc2Cl)c(Cl)c1 (stereo not drawn) [Isoconazole nitrate (Travogen)]	-10.4
CCC(=O)O[C@@H]1CC(=O)O[C@H](C)C/C=C/C=C/[C@H](OC(C)=O)[C@H](C)C[C@H](CC=O)[C@H](O[C@@H]2O[C@H](C)[C@@H](O[C@H]3C[C@@](C)(OC(C)=O)[C@@H](OC(=O)CC)[C@H](C)O3)[C@H](N(C)C)[C@H]2O)[C@H]1OC [Midecamycin Acetate]	-24.1
Cc1cc(Nc2ncc(Cl)c(Nc3ccccc3S(=O)(=O)C(C)C)n2)c(OC(C)C)cc1C1CCN(CC(=O)NCCNc2cccc3c2C(=O)N(C2CCC(=O)NC2=O)C3=O)CC1 (stereo not drawn)	24.5
COc1ccc2cc1Oc1ccc(cc1)C[C@H]1c3cc(c(OC)cc3CCN1C)Oc1c(OC)c(OC)cc3c1[C@H](C2)N(C)CC3 [Tetrandrine (Fanchinine)]	8.84
C[C@H]1COC2=C1C(=O)C(=O)c1c2ccc2c1CCCC2(C)C [Cryptotanshinone]	-30.9
O=C1Nc2ccc(I)cc2/C1=C/c1cc(Br)c(O)c(Br)c1	-34.2
OCCN=CCNc1ccc(NCCNCCO)c2c(O)c3c(O)ccc(O)c3c(O)c12 [Mitoxantrone HCl]	-45.5
O=C(Nc1ccc(Cl)nc1)c1ccc(Cl)cc1	-32.9
CSc1nc2cc(Cl)c(Oc3cccc(Cl)c3Cl)cc2[nH]1	-43
COC(=O)Nc1ccc(-c2nc(N3CCOCC3)c3cnn(C4CCN(Cc5cccnc5)CC4)c3n2)cc1	-7.75
C[C@@H]1CC2C3CCC4=CC(=O)C=C[C@]4(C)[C@@]3(F)[C@@H](O)C[C@]2(C)[C@H]1C(=O)CO (stereo partly drawn)	19.4
COc1cccc2c1C(=O)c1c(O)c3c(c(O)c1C2=O)C[C@@](O)(C(=O)CO)C[C@@H]3O[C@H]1C[C@H](N)[C@@H](O)[C@H](C)O1 [Epirubicin Hydrochloride]	52.4
CO[C@H]1/C=C/O[C@@]2(C)Oc3c(C)c(O)c4c(O)c(c(/C=N/N5CCN(C)CC5)c(O)c4c3C2=O)NC(=O)/C(C)=C\C=C\[C@H](C)[C@H](O)[C@@H](C)[C@@H](O)[C@@H](C)[C@H](OC(C)=O)[C@@H]1C	33.6
COc1cccc2c(O)c3c(O)c4c(c(O)c3c(O)c12)=C(O[C@H]1C[C@H](N)[C@@H](O)[C@H](C)O1)C[C@](O)(C(=O)CO)C=4 [Epirubicin HCl]	24
O=c1c(O)c(-c2cc(O)c(O)c(O)c2)oc2cc(O)cc(O)c12 [Myricetin (Cannabiscetin)]	18.8
OCCN1CCN(CCCN2c3ccccc3Sc3ccc(C(F)(F)F)cc32)CC1	-11.9
S=C=Nc1ccc(N=C=S)cc1	20.8

SMILES	inhibition of IKZF1 HTRF signal [%]
CN(C)c1ccc2c(c1)Sc1cc(N(C)C)ccc1N2.CS(=O)(=O)O [Leucomethylene blue (Mesylate)]	-24.1
CN1CCN(CCCN2c3ccccc3Sc3ccc(C(F)(F)F)cc32)CC1	5.07
CCCSc1ccc2[nH]c(NC(=O)OC)nc2c1 [Albendazole]	3.53
O=C(OOC(=O)c1ccccc1)c1ccccc1	-35.6
O=C1C=CC(=O)C2=C1C1c3ccccc3C2c2ccccc21	-32.2
COc1cc(C(=O)NS(=O)(=O)c2ccccc2C)ccc1Cc1cn(C)c2ccc(NC(=O)OC3CCCC3)cc12 [Zafirlukast]	-43.3
O=C(Nc1cccc(Cl)c1)Nc1ncc(CCNc2ncnc3ccsc23)s1 [SNS-314 methanesulfonate]	-27
COC(=O)Nc1nc2ccc(C(=O)c3ccccc3)cc2[nH]1	-12.9
CC(CNC1CCCCC1)OC(=O)c1ccccc1 (stereo not drawn) [hexylcaine]	-36.3
C/C(=N\NC(=S)N1CCC1)c1ccccn1	-11.1
Nc1ccc(-c2nc3ccc(-c4nc5ccc(N)cc5[nH]4)cc3[nH]2)cc1	1.33
NC(=O)c1cn([C@@H]2O[C@H](CO)[C@@H](O)[C@H]2O)c2ncnc(N)c2c1=O	-11.4
O=C(CCCCCCC(O)=NO)Nc1ccccc1 [Vorinostat]	-44.5
COC(=O)C1=C(C)NC(C)=C(C(=O)OCC(C)C)C1c1ccccc1[N+](=O)[O-] (stereo not drawn) [Nisoldipine]	-28.1
CCCCCCCCCCCC1=C(O)C(=O)C=C(O)C1=O [embelin]	-30.8
O=C(O)c1cc(/N=N/c2ccc(O)c(C(=O)O)c2)ccc1O	-32.5
